TDP1 cell CPT: growth inhibition of DT40 Tdp1-/-;hTDP1 cells with camptothecin (screen for TDP1 inhibitors) | 420,000 tested, 12% active | Potency, µM (doses to about 46.2 µM), for the others: at the highest dose activity change, negative = growth inhibition, usual class: inhibitors | chicken DT40 Tdp1-/-;hTDP1 cells + 20 nM CPT, ATP luminescence, 48 h; note: potency is the fitted concentration of half-maximal effect; nearly all actives have a fitted effect of over 55% in size
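Cell growth measured by CellTiter-Glo luminescence after a minimum 48 h, 37 C compound exposure with 20 nM CPT in Tdp1-knockout DT40 cells stably expressing hTDP1, seeded 400/well; qHTS titration format.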
DT40 TDP1 no CPT: qHTS for Inhibitors of human tyrosyl-DNA phosphodiesterase 1 (TDP1): qHTS in cells in absence of CPT; DT40 Tdp1-/- hTDP1 cells, no CPT, ATP luminescence, 48 h; 420,000 tested, 15% active; Potency, µM (doses to about 46.2 µM), for the others: top-dose activity change, negative = growth inhibition, actives largely listed as inhibitors; AID 686978, 2013; note: potency is the fitted concentration of half-maximal effect; nearly all actives have a fitted effect of over 55% in size
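Cells were dispensed at 400 per well, compounds added by pin tool, plates incubated ≥48 hr at 37 °C, then CellTiter-Glo added for 30 min at room temperature before luminescence reading. Line: DT40 Tdp1-/- complemented with hTDP1; camptothecin omitted.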
HT1080-NT tox: kills 2HG-producing HT-1080-NT fibrosarcoma cells; HT-1080-NT fibrosarcoma viability, CellTiter-Glo ATP luminescence, 48 h; Potency, µM (series often up to 46.1 µM), without a hit: top-dose activity, negative = less viability, most hits filed as cytotoxic; 360,000 tested, 1.6% active;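 note: NT is the 2HG producing partner of a matched IDH1 knockdown line; potency is the fitted concentration of half-maximal effect; 0% = DMSO-treated cells and -100% = media-only wells without cells; nearly all actives have a fitted effect of over 55% in size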
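HT-1080-NT; 750 cells/well; 5% FBS RPMI; 48 h compound, 37 degrees C; CellTiter-Glo luminescence; curve fitting and curve-class assignment.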
IL-1B inflam inh: blocks inflammasome-driven IL-1 beta release | THP-1 LPS/ATP IL-1B secretion, AlphaLISA, 16 h; stronger effect = lower value | activity change, % at 57.5 µM | 360,000 tested, 4.7% active; in the data active = activity change below about -50%; inconclusive = mostly about -30% to -49%
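THP-1 cells pretreated 1 hr with compounds (up to 57.5 uM final), then stimulated with LPS (250 ng/mL final) plus ATP (1.25 mM final); secreted IL-1B measured by AlphaLISA after 16 hr, decreased signal indicating inhibition.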
HT1080 IDH1KD tx: toxicity to HT-1080 IDH1 knockdown cells (counter line). HT-1080 IDH1 knockdown viability, ATP luminescence, 48 h. Potency, µM (series often up to 46.1 µM), inactives show top-dose activity, negative = toxicity, usual class: cytotoxic. 360,000 tested, 2% active. AID 686971;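 note: potency is the fitted concentration of half-maximal effect; 0% = DMSO wells and -100% = cell-free medium wells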
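IDH1KD HT-1080 cells, 750/well, RPMI + 5% FBS; compound pinned after 2 h settling; 48 h, 37 °C; CellTiter-Glo luminescence; % activity normalised to DMSO and no-cell wells; curves fitted, classed by r2 and efficacy.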
Numbers without * were called inactive; ? = inconclusive; nt = no result shown; [ ] = remark or other dose. The list is not random: actives were taken first. Their share in the collection is about 19%. Unless noted, calls come from the whole dose curve; as a rule, active = well fitted curve in the direction sought with a large enough effect; inconclusive = small, poorly fitted or top-dose-only effect, or another doubt; inactive = no such curve, though single readings can be large; an effect the other way counts as inactive or inconclusive. Unless noted, % is set by controls: 0 for no effect and ±100 for the full control effect.

SMILES	TDP1 cell CPT	DT40 TDP1 no CPT	HT1080-NT tox	IL-1B inflam inh	HT1080 IDH1KD tx
Cc1cccc(N2CCN(C(=O)CNC(=O)C3CCCCC3)CC2)c1C	18.4µM*	?	-19.8%	3.5	?
COc1cccc(C(C)(O)c2nc(-c3ccccc3OC)cs2)c1 (centres undefined)	?	-93.5%	-9.3%	0.0	-22.5%
O=C(Oc1ccc(OC(=O)C2CCC2)cc1)C1CCC1	?	23.1µM*	2.7%	14.7	-3.7%
CCCc1nc2sc3ccccc3c(=O)c2c(=O)n1Cc1ccc(OC)cc1	13µM*	20.6µM*	-16.6%	39.9	-6.0%
O=C(CN1C(=O)NC(CCc2ccccc2)C1=O)Nc1ccccc1C(F)(F)F (centres undefined)	-0.8%	3.8%	-0.6%	-0.6	1.0%
Cc1cc(C)cc(N(CC(=O)Nc2cccc(C)n2)S(=O)(=O)c2c(C)noc2C)c1	20.6µM*	13µM*	-29.4%	-28.1	-18.5%
CCc1cccc(C)c1Nc1c(-c2cccs2)nc2ncccn12	?	16.4µM*	nt	nt	nt
Oc1ccc(C2Nc3cccc4cccc(c34)N2)c(O)c1	4.11µM*	25.9µM*	-23.3%	-3.6	?
CCc1cc(C(=O)NCc2ccccc2)no1	-18.8%	-3.0%	nt	nt	nt
S=c1nc2ccccc2c2nc(-c3ccccc3Br)[nH]n12	2.06µM*	1.03µM*	-12.0%	17.0	-4.6%
O=c1c(-c2ccc(Cl)cc2)nc2cnc(N3CCNCC3)nc2n1Cc1ccc(F)cc1	6.51µM*	9.2µM*	nt	nt	nt
Cc1cc(OC(=O)c2c(C)cc(OC(=O)c3c(C)cc(O)cc3O)cc2O)cc(O)c1C(=O)O	12.2%	-10.8%	0.0%	3.2	5.6%
Clc1ccc(CN2CC[C@H]3C=CCc4cccc(c43)C2)cc1	?	20.6µM*	-9.3%	18.4	-16.0%
COc1ccc(OC)c(NC(=S)NCCSc2ccc(C)cc2)c1	?	16.4µM*	5.2%	-10.1	-0.4%
COc1cccc(CN2CCC3(CC2)c2ccccc2[C@@H](NC(=O)c2ccccc2)[C@@H]3O)c1O	?	-29.9%	nt	nt	nt
O=C(c1ccoc1)N1CCN(c2cc(-c3ccco3)nc3cc(-c4ccccc4)nn23)CC1	8.2µM*	7.31µM*	?	-0.5	?
COc1cc(Nc2nc(SCC(=O)c3ccc(Br)cc3)nc3ccccc23)cc(OC)c1	5.17µM*	2.91µM*	nt	nt	nt
O=S(=O)(Nc1cc(S(=O)(=O)N2CCOCC2)ccc1NCC1CCCO1)c1ccccc1F (centres undefined)	-4.5%	10.4%	3.8%	12.4	13.1%
CC(=O)OCC(=O)NCC(=O)c1c[nH]c2ccccc12	7.8%	3.3%	14.2%	40.7	11.9%
CC(=O)Nc1ccc(NC(=O)c2ccccc2Br)cc1	4.3%	-1.3%	0.8%	-10.5	1.1%
COc1cccc(C2NC(=O)CCC2[N+](=O)[O-])c1 (centres undefined)	50.8%	-6.5%	-1.4%	37.4	21.4%
O=S(=O)(c1ccccc1F)N(Cc1ccco1)Cc1nnc(-c2ccccc2Br)o1	?	-11.8%	8.7%	-2.3	0.4%
COc1ccc(Nc2ccnc3ccccc23)cc1	13µM*	16.4µM*	-15.1%	?	-23.0%
COc1ccc(NC(=O)c2oc3ccc(S(=O)(=O)N4CCC5(CC4)OCCO5)cc3c2C)cc1Cl	8.2µM*	9.2µM*	nt	nt	nt
CCN(c1ccccc1)S(=O)(=O)c1ccc(C(=O)N2CCOCC2)cc1	-12.5%	-0.9%	11.2%	6.9	7.7%
COc1ccccc1-c1cn(-c2ccccc2)c(=S)[nH]1	?	20.6µM*	-13.2%	8.0	-21.5%
CCCCNC(=O)C1(C)CCCCN1Cc1ccc(-c2ccccc2)cc1 (centres undefined)	13µM*	8.2µM*	?	16.3	?
CC1CCN(CC(CS(=O)(=O)c2ccc([N+](=O)[O-])cc2)N2CCC(C)CC2)CC1 (centres undefined)	2.06µM*	2.31µM*	-2.6%	-76.4*	5.1%
